SMILES strings stand for the structures. Screen size: about 65,000 compounds; about 450 (0.69%) were called active. This is one part of a sample in which actives are shown more often than they occur. Values without a mark were called inactive.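 How the source made its calls: active means activation above a set limit, the screen-wide mean activation plus 3 SD (cut at about 8.5% in these data); inactive means the rest.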

For this assay, the target named is 5-hydroxytryptamine receptor 1E (Homo sapiens) (UniProt P28566). Briefly: 5-HT1E receptor agonists, primary screen, cell-based, HTS (AID 574).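 Further: 100% = positive control agonist at 1 µM giving full maximal response.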 The conditions noted are these: CHO 5-HT1E Ga15 NFAT-bla reporter, FRET; at 6 µM; stronger effect = higher value; 0% DMSO wells, 100% control agonist wells.
5-hydroxytryptamine receptor 1E (Homo sapiens), sequence (P28566 whole entry, looked up): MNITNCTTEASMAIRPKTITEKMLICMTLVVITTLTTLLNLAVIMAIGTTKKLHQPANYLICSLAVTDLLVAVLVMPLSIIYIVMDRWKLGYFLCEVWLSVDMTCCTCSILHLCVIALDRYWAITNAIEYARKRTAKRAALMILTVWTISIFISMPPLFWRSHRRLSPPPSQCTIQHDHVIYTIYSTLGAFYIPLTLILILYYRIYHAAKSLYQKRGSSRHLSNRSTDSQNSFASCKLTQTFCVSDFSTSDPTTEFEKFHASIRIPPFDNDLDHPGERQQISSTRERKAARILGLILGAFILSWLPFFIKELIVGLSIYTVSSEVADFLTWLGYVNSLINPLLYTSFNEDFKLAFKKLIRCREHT
Turning to `CCOC(=O)C1(c2ccccc2)NC(c2ccc(N(C)C)cc2)C2C(=O)N(C)C(=O)C21` (centres undefined), the activation was 0.7%.

On to `Cc1oc(-c2cccc(Cl)c2)[n+]([O-])c1C`, for which the activation is 0.2%.

On to `COc1cccc(OCCOc2cccc(/C=N/n3cnnc3)c2)c1`, for which the activation is -0.3%.

On to `CCC(=O)Nc1ccccc1N1CCN(S(C)(=O)=O)CC1`, for which the activation was -0.7%.

As to `COc1ccc(N2C(=O)CCC(C(=O)Nc3ccccn3)C2c2ccc(OC)c(OC)c2)cc1` (centres undefined), the activation is 2.5%.

With `Cc1ccc(N(C(=O)CC2NC(=O)NC2=O)C2(C(=O)NC3CCCC3)CCCCC2)cc1` (centres undefined), the activation is -0.5%.

In the case of `O=c1nc2s/c(=C\c3ccco3)c(=O)n2nc1Cc1ccccc1`, the activation was 17.9% (active).

`O=C(NC1CCCCC1)C1CCCN(S(=O)(=O)c2cccs2)C1` (centres undefined): the activation is -0.4%.

`O=C(Nc1ccccc1C(F)(F)F)c1cc(-c2ccc(O)cc2)on1`: the activation is 0.1%.

For `CCCCC(CCC(=O)Nc1ccc(C(=O)OCC)cc1)C(=O)O` (centres undefined), the activation was -0.3%.

For `CC1CCCC(NC(=O)CN2CCN(Cc3ccc(Cl)cc3)C2=O)C1C` (centres undefined), the activation is -0.6%.

With `CN(C)CCNC(CC(=O)Nc1ccc(Cl)c(Cl)c1)C(=O)O` (centres undefined), the activation is 0.3%.

Consider `O=C(CCn1c(=S)[nH]c2ccccc2c1=O)NCCCN1CCCC1=O`, for which the activation was -0.3%.

Consider `COc1ccc(C(=O)N(Cc2ccc(N(C)C)cc2)C2CCS(=O)(=O)C2)cc1` (centres undefined), for which the activation is 0.3%.

As to `CCOC(=O)c1sc(N(Cc2ccccc2)C(=O)CN2C(=O)CN(C)C2=O)nc1C`, the activation was 0.8%.

On to `COc1ccc(CC(=O)n2nc(-c3cccnc3)nc2N)cc1`, for which the activation was 0.2%.

For the compound `CCOc1ccc2nc(NC(=O)CSc3nc4c(c(=O)n(C)c(=O)n4C)n3CC)sc2c1`, the activation was -0.3%.

On to `CCOc1ccc(-c2nnn(CC(=O)N3CCN(c4ccc(OC)cc4)CC3)n2)cc1OCC`, for which the activation was -1.1%.

As for `Cn1c(NC(=O)c2ccco2)c(-c2ccccc2Cl)c(=O)c2ccccc21`, the activation was 0.2%.

Take `COC(=O)COc1ccc(S(=O)(=O)N2CCOCC2)cc1`: the activation was -0.6%.

For `CCN(CCCNC(=O)C1CCN(S(=O)(=O)c2cnc[nH]2)CC1)c1ccccc1`, the activation is -0.1%.

As to `O=C(O)C1CCN1C1CCCCC1` (centres undefined), the activation is -0.7%.

As to `CCCCOc1ccccc1/C=c1/sc2nc(-c3oc4ccccc4c3C)nn2c1=O`, the activation is 0.1%.

`O=C(OCc1nnc(-c2ccccc2)o1)c1ccc2c(c1)C(=O)N(CCc1ccccc1)C2=O`: the activation is 0.4%.

`Cc1cc(=O)cc(C)[nH]1`: the activation was 33.2% (active).

For `COc1cccc(-c2nc3n(n2)C(c2ccccc2Cl)C(C(N)=O)=C(C)N3)c1` (centres undefined), the activation is -0.2%.

`CCc1nnc(NC(=O)CSc2nc3c(c(=O)n2-c2ccccc2OC)SCC3)s1`: the activation is -0.6%.

For `COc1ccc(S(=O)(=O)Nc2c(C)n(C)n(-c3ccccc3)c2=O)cc1`, the activation was -1.6%.

For `CCC1CCCCN1CCNS(=O)(=O)c1ccc2c(c1)CCN2C(C)=O` (centres undefined), the activation is -0.3%.

Consider `Cc1cc(=O)oc(C)c1C(=O)NCc1ccc(F)cc1`, for which the activation was -0.2%.

Regarding `COc1ccc(OCC(=O)OCC(=O)Nc2ccc(S(=O)(=O)N3CCCCC3)cc2)cc1`, the activation was -0.3%.

As for `Fc1ccccc1CCNc1nnnn1-c1ccccc1`, the activation was -0.5%.

With `O=C(COc1ccccc1)NCc1ccc2c(c1)OCO2`, the activation is -0.5%.

With `CCCCN(C)C(=O)c1ccc2c(c1)N(CC)C(=O)c1ccccc1S2(=O)=O`, the activation was -1.1%.

As to `CCOc1ccc(C(CC(=O)O)NC(=O)COc2ccccc2)cc1` (centres undefined), the activation is -1.3%.

`Cn1nc(-c2ccc(N3CCOCC3)c(NC(=O)c3ccccc3)c2)c2ccccc2c1=O`: the activation was -1%.

As to `C=CCn1c(COc2ccccc2)nnc1SCC(=O)NCC(=O)OCC`, the activation is -0.3%.

Take `O=C(Nc1cccc2c1CCCC2)C1CCN(C(=O)NC2CCCCC2)CC1`: the activation is -1.2%.

As to `O=C(CCCn1c(=O)[nH]c2cc(Cl)ccc2c1=O)NCCN1CCN(c2ccccc2)CC1`, the activation is 1%.

`N#Cc1nc(Cc2ccccc2)oc1NCCc1ccccc1`: the activation was -0.8%.

With `Cc1cnc(C(=O)OCC(=O)Nc2ccc(Cl)cc2Cl)cn1`, the activation is 0.2%.

Take `COc1ccccc1-n1cnc2cc(C(=O)NCC3CCCO3)ccc21` (centres undefined): the activation is 0%.

Regarding `COc1ccc(C(=O)n2nc(-c3ccc(C)cc3)nc2N)cc1OC`, the activation was 0%.

With `CCn1c(=O)cc(OCC(=O)NCCCN2CCN(c3cccc(Cl)c3)CC2)c2ccccc21`, the activation is 7.6%.

On to `CC1CCCC(N2CCN(C(=O)c3ccc(F)cc3)CC2)C1` (centres undefined), for which the activation is -0.1%.

Take `c1n[nH]c(NCc2ccc3c(c2)OCO3)n1`: the activation is -0.5%.

Take `CC(=O)N1CCN(c2cccc(C)c2C)CC1`: the activation is 0.3%.

`Cc1ccc(F)cc1NC(=O)c1ccc2c(c1)OCO2`: the activation was -0.9%.

Regarding `COc1ccccc1CNC(=O)Cn1cc2c(n1)CCCC2`, the activation is -0.6%.

On to `COc1ccccc1C(=O)C(O)c1ccccc1OC` (centres undefined), for which the activation was -0.2%.

Consider `CCS(=O)(=O)N1CCN(C(=O)c2cccs2)CC1`, for which the activation was 0.5%.

Turning to `Cn1nnnc1SCc1cc(=O)[nH]c2ccccc12`, the activation was -0.5%.

As to `Cc1cc(C)c(C)c(S(=O)(=O)Nc2ccc(O)cc2)c1C`, the activation was -0.5%.

As to `C=CCn1c(N)c(C(=O)OCC(C)C)c2nc3ccccc3nc21`, the activation is 0.4%.

Turning to `CCOC(=O)N1CCC(NC(=O)c2ccc3nc(N4CCOCC4)sc3c2)CC1`, the activation is -0.6%.

Consider `Cc1ccc(C(C(=O)NCc2ccco2)N(CC2CCCO2)C(=O)Cn2nnc3ccccc32)cc1` (centres undefined), for which the activation is 0.3%.

In the case of `NS(=O)(=O)c1cc2c(cc1Cl)NC(C(Cl)Cl)NS2(=O)=O` (centres undefined), the activation was -0.1%.

For `CN1CCN(Cc2c(O)ccc3c2oc(=O)c2ccccc23)CC1`, the activation is -1.2%.

`Cc1cccc2c1N(CC(=O)OC(C)C)C(=O)C2=O`: the activation is 0.3%.

For `CCn1c(CNc2ccc(OC)cc2)nnc1SCC(=O)c1ccc(OC)cc1`, the activation is 0.6%.

Consider `CCc1c(C)nc(N)n2c(SCC(=O)N3CCN(c4ccccc4)CC3)nnc12`, for which the activation was -0.4%.

Turning to `CCOC(=O)CSc1nnc(CNC(=O)Cc2ccccc2)n1-c1ccccc1OC`, the activation is -0.7%.

As to `COc1ccc(S(=O)(=O)Nc2ccc(S(=O)(=O)N3CCCCC3)cc2)cc1OC`, the activation was 0.4%.

`CCn1c(=N)c(S(=O)(=O)c2ccc(F)cc2)cc2c(=O)n3ccccc3nc21`: the activation is 4.4%.

Consider `Clc1ccc(C=NC23CN4CN(CN(C4)C2)C3)cc1`, for which the activation is -0.1%.

Turning to `Cn1c(CN2CCOCC2)nc2cc(NC(=O)c3ccc(Cl)cc3)ccc21`, the activation was 0.6%.

Take `O=C(O)CN(Cc1ccco1)S(=O)(=O)c1ccc(F)cc1`: the activation was 0%.

`Cc1nn(-c2cc(Cl)ccc2N)c(=O)c2ccccc12`: the activation is -0.1%.

On to `COc1ccc(/C(O)=C2/C(=O)C(=O)N(c3nc(C)c(C)s3)C2c2ccco2)cc1` (centres undefined), for which the activation is 0.5%.

For `Cn1c(=O)cc(OCCCC(=O)N2CCN(Cc3ccc4c(c3)OCO4)CC2)c2ccccc21`, the activation is 0.8%.

As to `CC(=C1C(=O)c2ccccc2C1=O)N1CCN(c2ccccn2)CC1`, the activation was 0.2%.

As to `CCN1C(=O)CS/C1=N\c1nccs1`, the activation was -0.1%.

For the compound `Cc1cc(C(=O)COC(=O)c2cccs2)c(C)n1-c1c(C)n(C)n(-c2ccccc2)c1=O`, the activation is -0.2%.

On to `O=C(CCn1c(=O)[nH]c2ccccc2c1=O)NCCCN1CCN(c2cccc(Cl)c2)CC1`, for which the activation is 11.7% (active).

In the case of `N#Cc1c(/N=C/N2CCCC2)oc(-c2ccccc2)c1-c1ccccc1`, the activation was 0.2%.

In the case of `CCCc1nnc(NC(=O)c2cc(OC)cc(OC)c2)s1`, the activation was 0.7%.

`CC1(C)CN=C(N2CCN(c3ncnc4sc5c(c34)CCCC5)CC2)S1`: the activation was -0.6%.

For `Cc1cc(C)nc(SCc2nnc(SCC(=O)Nc3ncc(C)s3)n2Cc2ccco2)n1`, the activation is 0.8%.

On to `CCCS(=O)(=O)N1CCCC(C(=O)NCc2ccco2)C1` (centres undefined), for which the activation was 0.6%.

As for `O=C(CC(NCCN1CCOCC1)C(=O)O)Nc1cccc(Cl)c1` (centres undefined), the activation is -1.2%.

For the compound `CC(C)OCCCNC(=O)CNC(=O)c1cccs1`, the activation is 1.3%.

On to `CCN(CC)P(=O)(C(NC(=O)OC)C(F)(F)C(F)(F)C(F)(F)C(F)F)N(CC)CC` (centres undefined), for which the activation is 0.8%.

For the compound `CC(CCO)Nc1nc2c([nH]1)c(=O)n(C)c(=O)n2C` (centres undefined), the activation was -1.6%.

As to `COc1cccc2cc(C(=O)N(C)C)c(=O)oc12`, the activation was 0.2%.

Take `Nc1nnnn1/N=C/c1cccs1`: the activation is -0.8%.

Take `CS(=O)(=O)N(C(=O)NC(=O)NC1CCS(=O)(=O)C1)C1CCCCC1` (centres undefined): the activation is 0.1%.

As to `Cc1nc2c(-c3ccccc3)c(C)[nH]n2c(=O)c1Cl`, the activation is -0.7%.

On to `CC(C)=C(NC(=O)c1ccco1)C(=O)NCCc1nc2ccccc2[nH]1`, for which the activation was 1.5%.

Regarding `CC1=C(C(=O)OC2CCCCC2)C(c2cccnc2)n2ncnc2N1` (centres undefined), the activation is -0.4%.

Turning to `CCOc1ccc(Cn2c(SCCCCC#N)nc3c2c(=O)n(C)c(=O)n3C)cc1OCC`, the activation is 0.1%.

Take `Cc1ccc2nc3n(c(=O)c2c1)CCC3`: the activation is -0.8%.

`CC(C)CNC(=O)C1CCCN(S(=O)(=O)c2ccc(-n3cnnn3)cc2)C1` (centres undefined): the activation is -0.3%.

With `CC(=O)c1c(N)n(C)c(=O)n(C)c1=O`, the activation is 22.1% (active).

Regarding `O=C(CN(Cc1ccccc1)C(=O)c1ccc2c(c1)OCCO2)NCc1ccc2c(c1)OCO2`, the activation was -1.2%.

As to `O=C(CS(=O)(=O)Cc1ccccc1)Nc1cccnc1`, the activation was 1.1%.

For `Cc1nnc(SCc2ccc(C(=O)c3ccc(Cl)cc3)o2)n1-c1ccccc1`, the activation was 0.9%.

As for `COc1ccc2c(c1)OC(O)(C(F)(F)C(F)F)CC2=O` (centres undefined), the activation was 12% (active).

For `CCCOc1ccccc1C(=O)NCCCC(=O)O`, the activation is 0%.

As for `CC(=O)OCc1cc(=O)n(C)c(=O)n1C`, the activation was -1.2%.

These data come from PubChem BioAssay AID574 (The Scripps Research Institute Molecular Screening Center, 2007).
